From ChEMBL document CHEMBL4513216, “Probing the Open Global Health Chemical Diversity Library for Multistage-Active Starting Points for Next-Generation Antimalarials” (ACS Infect Dis, 2020) come the findings set out here.

Molecules are shown by their SMILES. Among all 69,000 compounds or so, about 8,600 (12%) showed an effect of 50% or more. The list comes from a sample in which strong results are over-represented; it also holds similar structures and randomly drawn compounds.

This assay relates to Plasmodium berghei. Put plainly: Screen against P. berghei liver stage (PbLuc), transformed with Luciferase, at 10uM. The format is functional, HepG2. To be noted: tested at 10 uM.
As to `CN(Cc1nnc(C2CC2)o1)C1CCCN(c2cccnn2)C1` (configuration not stated), the INHIBITION turned out to be -9.76%. The figure for `CN(C)CCN(Cc1cccc(F)c1)C(=O)c1ccc2nccn2c1` is 2.91%; for `Cc1cc(C)nc(NC2CCC(=O)N(C)C2)n1` (configuration not stated) it is 11.5%; for `CC(C)N1CCCCC1CCn1cnc2cc(C(F)(F)F)ccc2c1=O` (configuration not stated) it is 47.9%. As to `CC1CCN(C(=O)[C@@H]2C[C@@H]3CCN(CC4CCOCC4)C[C@@H]3O2)CC1`, the INHIBITION worked out at -24.9%. In the case of `CCn1c(CN(C)C(=O)c2ccc(N(C)C)nc2)nc2ccccc21` it was -17.4%; in that of `CN(C)c1nc2n(c(=O)n1)CCN2C(=O)Nc1ccc(Cl)c(Cl)c1`, 28.4%; in that of `Cc1cc(C(F)(F)F)cc(N2C[C@@H](CN3CCOCC3)[C@@H](CO)C2)n1`, 53.2%. In the case of `COc1cn(CC(=O)N2CCC(c3ccccc3)CC2)c(C)cc1=O` it was 12.4%; in that of `COc1ccc(S(=O)(=O)NCc2cccnc2N(C)C)cc1F`, 58.2%. As to `Cc1ccc(C(=O)N2CCC3(CCN(Cc4ccccn4)C3=O)C2)cn1` (configuration not stated), the INHIBITION is 22.5%. Take `c1csc(CN2CCO[C@H]3[C@H](OCC4CCCC4)CC[C@@H]32)n1`: the INHIBITION is on record as 41.2%. The figure for `Cc1ncsc1-c1nnc(C2CCN(Cc3ccc(F)cc3)CC2)o1` is 35.3%; for `CCn1c2c(ccc1=O)CC(NCc1cnn(C)c1)CC2` (configuration not stated) it is 12.2%; for `O=C(NC1CCC1)[C@@H]1CC[C@@H]2[C@@H](CCN2CCc2ccccc2)O1` it is 42.1%. `CC(=O)N1CCCC1c1nccnc1NCc1cccnc1` (configuration not stated): the INHIBITION is on record as -9.51%. On to `NC(=O)C1CCN(C(=O)c2cc(S(=O)(=O)N3CCCC3)cs2)CC1`, for which the INHIBITION is 56.3%. The figure for `Cn1cc2ncn(CCNc3cccnc3)c(=O)c2n1` is 31.6%.

Take `CC(C)c1ccc(NS(=O)(=O)C=c2[nH]c(=O)n3cccc3c2=O)cc1`: the INHIBITION amounted to -26.1%. As for `NC(=O)C(CNC(=O)CCc1ccsc1)Cc1ccc(F)cc1` (configuration not stated), the INHIBITION was 13.1%. In the case of `COCc1cc(NCCc2ccc(OC)cc2)n2nccc2n1` it was 32.2%. The figure for `Cc1nc(CN2CCCC(CCc3ccc(F)c(F)c3)C2)c[nH]1` (configuration not stated) is 55.7%; for `CN(C)CCOCC1CN(Cc2ccccn2)Cc2nnn(C)c21` (configuration not stated) it is -2.35%; for `NC(=O)COc1cccc(C(=O)NCc2ccc(Cl)s2)c1` it is 3.03%. Consider `O=C(CN1CCOc2ccccc2C1)NCc1cc2n(n1)CCCNC2`, for which the INHIBITION worked out at 12.9%. In the case of `CCn1ccnc1CN1CCN(C(C)C(=O)NC2CCCC2)CC1` (configuration not stated) it was 36.85%; in that of `CCC(CNC(=O)Cc1cc(C)on1)Oc1cccc(F)c1` (configuration not stated), 54.5%. As to `CSc1ccc(CNC(c2ccccc2)c2nccn2C)cc1` (configuration not stated), the INHIBITION is on record as 79.1%. With `Cc1ccccc1N1CCCN(C(=O)CCCS(N)(=O)=O)CC1`, the INHIBITION worked out at 21.6%. For `Cc1cc(NCc2ccccc2)nc2[nH]nc(N)c12`, the INHIBITION came out at -0.232%.

Consider `CC(C)n1c(=O)c2ccccc2n(CCN(C)C)c1=O`, for which the INHIBITION is -0.29%. On to `Cc1nc(C)n(CC2CCCCN2Cc2nnc(-c3ccco3)o2)n1` (configuration not stated), for which the INHIBITION came out at -9.07%.
